# High-throughput results (PubChem)
# PriA SSB inh = inhibitors of Klebsiella pneumoniae PriA binding to SSB C-terminal tail | AlphaScreen SSBct-PriA binding, biotinylated peptide | inhibition, % at 33 µM | hit rate 0.6% among 430,000 | AID 1272365; in the data active means inhibition mostly above about 37%, no sharp cut-off; inactive means mostly below about 20%
# BoNT A protease = inhibitors of Botulinum neurotoxin A light chain protease; hit rate 0.17% among 360,000; inhibition, % at 10 µM; multiplex microsphere protease substrate cleavage, flow cytometry
# Autofluor counter = compound fluorescence in toxin protease inhibitor counterscreen. compound autofluorescence counterscreen, microsphere flow cytometry; stronger effect = higher value. fluorescence intensity (no concentration beside the values). hit rate 3.1% among 360,000. AID 624483; in the data active means fluorescence intensity above about 16000; inconclusive means no clear call, values can overlap the other calls
# BoNT F protease = BoNT F light chain protease inhibition; Multiplex microsphere protease cleavage assay, flow cytometry; inhibition, % at 10 µM; hit rate 0.22% among 360,000; AID 588497; in the data active means inhibition above about 35%, passing the limit was not always enough; inconclusive means no clear call, values can overlap the other calls
# Anthrax LF prot = anthrax lethal factor protease inhibition; inhibition, % at 10 µM; P15917; multiplex microsphere protease cleavage assay, LF; AID 588501; hit rate 0.12% among 360,000
# Target sequence (P15917 whole entry, looked up): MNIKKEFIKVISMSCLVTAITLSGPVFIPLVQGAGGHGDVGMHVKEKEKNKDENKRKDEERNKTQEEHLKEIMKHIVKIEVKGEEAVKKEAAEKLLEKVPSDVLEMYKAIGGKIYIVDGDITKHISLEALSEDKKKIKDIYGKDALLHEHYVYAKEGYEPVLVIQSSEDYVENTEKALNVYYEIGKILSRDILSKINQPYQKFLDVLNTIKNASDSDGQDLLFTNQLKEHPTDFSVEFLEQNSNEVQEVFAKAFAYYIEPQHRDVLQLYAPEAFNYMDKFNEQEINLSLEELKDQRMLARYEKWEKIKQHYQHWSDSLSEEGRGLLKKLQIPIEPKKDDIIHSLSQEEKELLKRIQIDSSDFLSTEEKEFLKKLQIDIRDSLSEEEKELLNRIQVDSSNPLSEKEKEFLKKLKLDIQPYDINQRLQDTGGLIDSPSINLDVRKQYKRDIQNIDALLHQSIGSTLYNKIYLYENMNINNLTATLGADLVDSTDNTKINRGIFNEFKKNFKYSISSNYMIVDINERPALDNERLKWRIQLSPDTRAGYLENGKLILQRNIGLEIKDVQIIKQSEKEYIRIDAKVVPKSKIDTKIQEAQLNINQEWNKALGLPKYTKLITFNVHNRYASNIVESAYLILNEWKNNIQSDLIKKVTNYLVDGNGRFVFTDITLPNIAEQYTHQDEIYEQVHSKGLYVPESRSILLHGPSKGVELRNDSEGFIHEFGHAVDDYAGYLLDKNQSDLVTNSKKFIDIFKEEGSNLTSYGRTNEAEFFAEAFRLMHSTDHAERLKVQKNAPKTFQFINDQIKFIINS
# Numbers stand for hits; i = inactive; ? = inconclusive; nt = not tested or not shown; ! = not active in a repeat. A selection: hits, their analogues and other compounds. The true share with any hit is near 3.1%. Unless noted, no stated cut-off is given here; in the data, active means inhibition above about 30%; inconclusive means no clear call, values can overlap the other calls; inactive means below that.
SMILES,PriA SSB inh,BoNT A protease,Autofluor counter,BoNT F protease,Anthrax LF prot
CCN(CC)C(=O)c1cc(Cl)ccn1,i,i,i,i,i
O=C(c1ccccc1F)N1CC(c2nc(Cc3ccccc3)no2)C1,i,nt,nt,nt,nt
O=C1CSC(c2ccccc2)N1Cc1ccccc1 (stereo unspecified),nt,i,16347,?,i
O=C(NNC1=NCCC1)c1cccc(Br)c1,i,i,i,i,i
O=C1CC(N2CCC(c3nc4ccccc4[nH]3)CC2)C(=O)N1c1ccccc1F (stereo unspecified),i,i,i,i,i
Cc1ccc(C(=O)C(OC(=O)COc2ccccc2C)c2ccccc2)cc1 (stereo unspecified),i,i,17155,i,i
Cc1cccc(Nc2nc(N)nc(CN3CCN(c4ccccc4)CC3)n2)c1,i,?,23528,i,i
O=C(CCn1c(=S)[nH]c2cc3c(cc2c1=O)OCO3)N1CCN(c2ccccn2)CC1,i,nt,nt,nt,nt
COc1cccc(CNc2cccc3cccnc23)c1O,i,i,16704,i,i
Cc1ccc(S(=O)(=O)ON2C(=O)c3ccccc3C2=O)c(C)c1,i,i,i,i,i
O=C(c1cccc(F)c1)N(CCCn1ccnc1)c1nc2ccc(Cl)cc2s1,52,nt,nt,nt,nt
O=C(c1ccco1)N1CCCC(c2nc(-c3ccc(S(=O)(=O)NCc4ccccc4)cc3)no2)C1 (stereo unspecified),i,i,22212,i,i
Cn1c(CN2CCOCC2)c(C#N)c2ccccc21,i,i,17523,i,i
Cc1cccc(C)c1NC(=O)CSC(=S)N1CCCC1,i,i,i,i,i
CC1CC2(CC(C)(C(=O)CSc3nc4ccccc4s3)OC2=O)C(=O)O1 (stereo unspecified),i,i,23789,i,i
CC(C)C(=O)NC(Nc1ccccc1F)C(Cl)(Cl)Cl (stereo unspecified),i,i,21522,i,i
CC1(C)CC2(CC(C)(C(=O)CSc3nc4ccccc4s3)OC2=O)C(=O)O1 (stereo unspecified),i,?,16350,i,i
CCn1c(SCC(=O)c2ccc3c(c2)Cc2ccccc2-3)nnc1-c1ccc(N)cc1,i,i,23475,i,i
O=C1c2ccccc2S(=O)(=O)N1CC(O)Cn1ccc2ccccc21 (stereo unspecified),i,156,22501,i,i
COc1ccc(Br)c(C(=O)N(C)CC(=O)Nc2ccc(N3CCOCC3)cc2)c1,i,i,21018,i,i
CC(=O)c1ccc(NC(=O)C2CCCNC2=O)cc1 (stereo unspecified),i,?,21778,i,i
Cc1ccc(-c2nnn(CC(=O)N(c3cnc4ccccc4c3)C(C(=O)NC3CCCC3)c3ccncc3)n2)o1 (stereo unspecified),i,i,i,i,i
CCc1sc(C(=O)N2CCCN(C)CC2)cc1Br,i,i,i,i,i
O=C(COc1ccc(F)cc1)NC1CCS(=O)(=O)C1 (stereo unspecified),i,nt,nt,nt,nt
O=C(Nc1cc(C(F)(F)F)ccc1N1CCOCC1)C1Cc2ccccc2CN1C(=O)c1ccco1 (stereo unspecified),i,i,20221,i,i
SMILES,PriA SSB inh,BoNT A protease,Autofluor counter,BoNT F protease,Anthrax LF prot
Cc1nc(Cl)sc1C(=O)Nc1cccc(C(F)(F)F)c1,i,i,i,i,i
CCOc1ccc(-n2c(C)nc3cc(C(=O)NCCN4CCOCC4)ccc32)cc1,i,i,i,i,i
O=C(NCCCn1ccnc1)c1cc2c(s1)CCCCC2,i,i,25451,i,i
CCC(Sc1nc2ccccc2s1)C(=O)Nc1nnc(C)s1 (stereo unspecified),i,i,22870,i,i
CC1CCC(C(C)C)C(OP(=O)(c2ccc(N(C)C)cc2)C(O)c2ccccc2F)C1 (stereo unspecified),i,nt,nt,nt,nt
C=CCn1c(N)c(-c2nc3ccccc3n2C)sc1=S,i,i,22610,i,i
CCC1Oc2ccc(C)cc2N(CC(=O)NCc2cc(OC)ccc2OC)C1=O (stereo unspecified),i,i,i,i,i
COCCNC(=O)NC(=O)COC(=O)Cc1ccc2c(c1)OCCO2,i,i,22511,i,i
COc1ccc(N(CC(=O)Nc2ccc(C)c(C)c2)S(=O)(=O)c2c(C)noc2C)cc1,i,i,i,i,i
CCn1c(SCC(=O)c2ccc(O)c(O)c2)nnc1-c1ccc(C)cc1,i,i,i,i,i
N#Cc1ccc(NC(=O)N2CCC(c3nc4c(nnn4Cc4cccc(Cl)c4)c(=O)[nH]3)CC2)cc1,i,i,20736,i,i
CC[n+]1c(C=C2Sc3ccccc3N2C)ccc2cccc(C)c21,i,nt,nt,nt,nt
COc1ccc(N(C(=O)c2ccncc2)S(=O)(=O)c2ccc(Cl)cc2)cc1,i,i,i,i,i
Cc1ccc(N2C(=O)C3N=NN(CC(=O)Nc4ccc(F)c(Cl)c4)C3C2=O)cc1Cl (stereo unspecified),i,nt,nt,nt,nt
COc1cc(S(=O)(=O)Nc2c(C)cc(C)cc2C)ccc1Cl,i,i,17705,i,i
CCOC(=O)c1ccc(Oc2c(C)oc3c4c(ccc3c2=O)OCN(C2CCS(=O)(=O)C2)C4)cc1 (stereo unspecified),38.0,nt,nt,nt,nt
Cc1oc(-c2cccc(Cl)c2)nc1CN1CCC(C(=O)NC2CC2)CC1,i,i,i,i,i
COc1nn(C)cc1C(=O)NCCCn1ccc2cccnc21,i,nt,nt,nt,nt
CC(=O)c1cccc(NC(=O)NCc2cccnc2)c1,i,i,20530,i,i
Cc1cccc(NC(=O)c2cc(S(=O)(=O)NCc3ccco3)ccc2F)c1C,i,i,23011,i,i
Cc1cc(C)c(C(=O)c2sc3nc(C)cc(C)c3c2O)c(C)c1,i,nt,nt,nt,nt
Cc1ccc(N/C(SCc2ccccc2C)=C(/C#N)C(=O)NCc2ccco2)cc1C,i,i,22786,i,i
COc1ccc(/C=C/C(=O)c2ccc[nH]2)cc1OC,i,i,16560,i,i
Cc1cc(N2CCN(Cc3ccccc3)CC2)n2nc(C)c(-c3ccccc3)c2n1,i,i,22404,i,i
COc1ccccc1OCC#CCNS(C)(=O)=O,i,nt,nt,nt,nt
SMILES,PriA SSB inh,BoNT A protease,Autofluor counter,BoNT F protease,Anthrax LF prot
CN(c1ccccc1C(=O)N1CCc2ccccc2C1)S(C)(=O)=O,i,i,22577,i,i
c1coc(-c2nc3ccccc3nc2-c2ccco2)c1,i,i,i,i,i
Cc1cc2n(n1)C(c1ccc3c(c1)OCO3)Nc1c(C)cccc1-2 (stereo unspecified),i,i,?,i,?
CN(C)NC(=S)Nc1cccc(Cl)c1,i,?,?,?,i
C=C(C)CSc1nnc(-c2cc(OC)c(OC)c(OC)c2)n1N,i,i,21195,i,i
CCOc1ccc(C=NN(C)c2ccccc2)cc1OC,39,nt,nt,nt,nt
COC(=O)c1cc(NC(=O)CN(c2ccc3c(c2)OCO3)S(C)(=O)=O)ccc1Cl,i,i,i,i,i
C/C(=N\Nc1cc(Cl)nc(C)n1)c1ccc(C)cc1,nt,i,22065,i,i
Cn1cnnc1SCc1ccc(O)c2ncccc12,125.0,nt,nt,nt,nt
CC(C)OCCCNC(=O)C(=O)NCCc1ccccc1,i,nt,nt,nt,nt
COc1ccc(N2CCN(C(=O)c3ccc(Cn4nc(C)c([N+](=O)[O-])c4C)o3)CC2)cc1,48,i,i,i,i
O=C(c1cccn2c(=O)c3ccccc3nc12)N1CCN(c2ccccn2)CC1,i,i,23291,i,i
COC(=O)n1c(=O)oc2cc(S(=O)(=O)N3CCOCC3)ccc21,i,i,20705,i,i
CCCCCCC1CCC(c2nc(-c3ccncc3)no2)CC1 (stereo unspecified),i,i,i,i,i
O=[N+]([O-])c1ccc(Cl)cc1Sc1nc2ccccc2o1,49,i,i,i,i
CN(CC(=O)Nc1ccc(N2CCOCC2)cc1)C(=O)c1cccc(Cl)c1Cl,i,i,i,i,i
COCC(=O)Nc1nc(-c2ccccc2)c(C)s1,i,i,19856,i,i
CCOC(=O)N1CCN(C(=S)Nc2cccc(C)c2)CC1,i,i,23824,i,i
CC1=C(C(=O)NCc2ccccc2)C(c2ccc(C)o2)n2ncnc2N1 (stereo unspecified),i,?,20601,i,i
N#Cc1nc(COc2ccccc2)oc1N1CCCCCC1,109!,i,i,i,i
O=C(Cc1cccs1)Nc1ccc(S(=O)(=O)Nc2ncccn2)cc1,i,i,i,i,i
